Screens as filed in PubChem.
Many of the other results were omitted from the sample, so hits are more common in it than they were.
ALOX12 inh – blocks human arachidonate 12S-lipoxygenase | P18054 | purified 12hLO, xylenol orange hydroperoxide absorbance | Potency, µM (series often up to 108 µM), usual class: inhibitors | hit rate 1.1% among 580,000
Target sequence (P18054 whole entry, looked up): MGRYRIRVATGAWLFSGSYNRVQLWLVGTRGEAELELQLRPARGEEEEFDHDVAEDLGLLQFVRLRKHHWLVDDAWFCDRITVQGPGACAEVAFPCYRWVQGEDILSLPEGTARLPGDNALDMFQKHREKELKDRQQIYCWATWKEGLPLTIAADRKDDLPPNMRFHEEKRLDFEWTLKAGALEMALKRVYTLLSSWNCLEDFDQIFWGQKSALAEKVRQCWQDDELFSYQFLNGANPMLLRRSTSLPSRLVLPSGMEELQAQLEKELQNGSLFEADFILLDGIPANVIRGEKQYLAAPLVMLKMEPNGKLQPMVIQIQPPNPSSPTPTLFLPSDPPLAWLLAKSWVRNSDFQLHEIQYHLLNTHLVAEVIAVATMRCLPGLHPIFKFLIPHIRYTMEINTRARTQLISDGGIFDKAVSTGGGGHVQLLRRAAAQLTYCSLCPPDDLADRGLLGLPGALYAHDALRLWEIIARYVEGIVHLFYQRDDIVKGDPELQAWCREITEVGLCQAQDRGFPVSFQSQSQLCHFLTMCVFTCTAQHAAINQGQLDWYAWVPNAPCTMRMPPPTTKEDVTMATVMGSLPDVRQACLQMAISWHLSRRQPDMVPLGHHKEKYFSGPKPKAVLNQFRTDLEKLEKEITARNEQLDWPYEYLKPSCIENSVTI
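Purified human 12hLO (150 nM final) in 25 mM Hepes, 0.01% Triton X-100, pH 7.0 was preincubated 15 min at room temperature with compound. Then 40 uM arachidonic acid was added, 30 min. Hydroperoxide was read by Fe-XO absorbance ratio 573/405 nm.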
TDP1 cell noCPT – qHTS for Inhibitors of human tyrosyl-DNA phosphodiesterase 1 (TDP1): qHTS in cells in absence of CPT. AID 686978, 2013. Potency, µM (titrated, usually from 46.2 µM), most hits filed as inhibitors. DT40 Tdp1-/- hTDP1 cells, no CPT, ATP luminescence, 48 h. hit rate 15% among 420,000; further: nearly all actives have a fitted effect of over 55% in size
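Camptothecin absent (DMSO only). Human TDP1-complemented DT40 knockout cells, 400 cells/well, 37 °C for minimum 48 hr; ATP measured via CellTiter-Glo, 30 min dark incubation, luminescence.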
HT1080 IDH1KD tx – HT-1080 IDH1 knockdown cell toxicity (counter line); HT-1080 IDH1 knockdown viability, ATP luminescence, 48 h; Potency, µM (highest dose often 46.1 µM), most hits filed as cytotoxic; hit rate 2% among 360,000
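Knockdown cells (IDH1KD HT-1080) received compounds 2 h after plating at 750 cells/well and were kept 48 h at 37 °C in 5% FBS RPMI. A CellTiter-Glo luminescence read gave % activity for curve fitting.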
DT40 TDP1 CPT – growth inhibition of DT40 Tdp1-/-;hTDP1 cells with camptothecin (screen for TDP1 inhibitors); chicken DT40 Tdp1-/-;hTDP1 cells + 20 nM CPT, ATP luminescence, 48 h; hit rate 12% among 420,000; AID 686979; Potency, µM (highest dose often 46.2 µM), hits mostly inhibitors; further: nearly all actives have a fitted effect of over 55% in size
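Chicken DT40 Tdp1-/- cells stably complemented with human TDP1 were seeded at 400 cells/well in medium containing 20 nM camptothecin, exposed to pin-transferred compounds, and grown at 37 °C for at least 48 hr. Viability was read as ATP luminescence.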
IL-1B inflam inh – inhibitors of inflammasome signaling (IL-1 beta secretion); hit rate 4.7% among 360,000; THP-1 LPS/ATP IL-1B secretion, AlphaLISA, 16 h; hits give low values; AID 743279; activity change, % at 57.5 µM; in the data active means activity change below about -50%; inconclusive means mostly about -30% to -49%
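THP-1 cells pretreated 1 hr with compounds (up to 57.5 uM final), then stimulated with LPS (250 ng/mL final) plus ATP (1.25 mM final); secreted IL-1B measured by AlphaLISA after 16 hr, decreased signal indicating inhibition.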
HT1080NT lethal – kills 2HG-producing HT-1080-NT fibrosarcoma cells; HT-1080-NT fibrosarcoma viability, CellTiter-Glo ATP luminescence, 48 h; hit rate 1.6% among 360,000; Potency, µM (titrated, usually from 46.1 µM), hits mostly cytotoxic; AID 686970;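 further: NT is the 2HG producing partner of a matched IDH1 knockdown line; nearly all actives have a fitted effect of over 55% in size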
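Fibrosarcoma NT cells, 750 per well in 5% FBS RPMI, were exposed to compound for 48 hours. Viability: CellTiter-Glo luminescence.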
Hits are given with their value; n = inactive; u = inconclusive; x = not tested or not shown; [ ] = another dose, or the depositor's remark. Unless noted, the call rests on the fitted dose curve; in most records, active means well fitted curve in the direction sought with a large enough effect; inconclusive means small, poorly fitted or top-dose-only effect, or another doubt; inactive means no such curve, though single readings can be large; an effect the other way counts as inactive or inconclusive.

SMILES | ALOX12 inh | TDP1 cell noCPT | HT1080 IDH1KD tx | DT40 TDP1 CPT | IL-1B inflam inh | HT1080NT lethal
CN(C)c1ccc(C=NC23CC4CC(CC(C4)C2)C3)cc1 | n | x | x | x | x | x
CC(C)c1[nH]nc2c1C(C1C=CCCC1)C(C#N)=C(N)O2 (stereo unspecified) | u | 13µM | u | 16.4µM | -87.8 | u
Cc1c(C)c(C)c(S(=O)(=O)Nc2cc(Cl)ccc2C(=O)N(C)C)c(C)c1C | 39.8µM | x | x | x | x | x
Cc1c(-c2ccccc2)oc2c(C(=O)NCCOc3ccccc3)cccc2c1=O | n | x | x | x | x | x
Cc1ccnc(N2C3CCC2CC(O)(c2ccccc2)C3)n1 (stereo unspecified) | n | n | n | n | n | n
Cc1ccc2nc(Nc3nc(CSc4nc5ccccc5s4)cc(=O)[nH]3)nc(C)c2c1 | n | 15µM | n | 12µM | n | n
CCOC(=O)c1c(CN2CCN(CCO)CC2)n(-c2ccccc2)c2cc(Br)c(O)cc12 | u | 18.4µM | 23.1µM | u | -81.0 | u
Cc1cc(C)cc(NC(=O)C2CCCN(C(=O)c3cnn(-c4ccccc4)c3-n3cccc3)C2)c1 (stereo unspecified) | u | 18µM | x | 18µM | x | x
COc1cc(NC(=O)c2cc(-c3ccc(C)cc3)on2)cc(OC)c1OC | n | u | n | n | n | n
Cc1c(C)c(C)c(C(=O)O)c(C)c1C | n | x | x | x | x | x
O=C(Nc1cccc(NC(=O)C2CC3CCCC(C2)C3=O)n1)C1CC2CCCC(C1)C2=O (stereo unspecified) | n | 18µM | n | u | n | n
CCN(CC)CCCCN1c2ccccc2Sc2ccccc21 | n | 20.6µM | 23.1µM | 20.6µM | -70.2 | 18.4µM
COCCn1cnc2c1c(=O)n(Cc1ccc(C(N)=O)cc1)c(=O)n2CC(C)C | n | x | x | x | x | x
O=C(Cc1cn(Cc2cccc(Cl)c2)c2ccccc12)N1CCCCCC1 | n | u | n | u | -65 | n
Cc1ccc(NC(=S)N(CCCN2CCCC2)Cc2cccn2Cc2ccc(Cl)cc2)cc1Cl | n | 6.51µM | n | u | -52.6 | u
CC(C)(C)c1cc(C(=O)N/N=C/c2ccc(F)cc2)n(-c2ccccc2)n1 | n | 23µM | n | 18µM | n | n
Cc1nn(CCc2n[nH]c(=S)n2C2CCCCC2)c(C)c1Br | 22µM | n | u | n | n | u
CCc1oc2ccccc2c1/C=N/O | n | x | x | x | x | x
CN(Cc1ccccc1)C(=O)c1cccc(NC(=O)C2CCCN(C(=O)OC(C)(C)C)C2)c1 (stereo unspecified) | n | 16.4µM | n | 18.4µM | n | n
CCNc1ccc(C(=O)OCC)cc1NC(=O)c1cccc(S(=O)(=O)N(C)c2ccccc2)c1 | n | 4.61µM | n | 16.4µM | n | n
CCOC(=O)c1cc(-c2ccccc2)sc1NC(=O)c1ccc(OC)cc1 | x | u | n | 7.3µM | n | n
CCCCCCCCN1C(=O)[C@H](CC(=O)NCc2cccs2)C[C@@]2(C(=O)OCC)CCCC=C12 | n | 16.4µM | u | u | -61.9 | u
Cc1ccc(Cn2cccc2/C=N/NC(=S)Nc2ccc(C)cc2)cc1 | 45µM | 6.5µM | u | 4.6µM | n | n
N#CCSc1cc(C(=O)NC2CC2)c2ccccc2n1 | n | x | x | x | x | x
COc1ccc(N2CCN(C(=O)c3ccc(Cl)c(S(=O)(=O)N4CCCC4)c3)CC2)cc1 | u | u | n | u | n | n
SMILES | ALOX12 inh | TDP1 cell noCPT | HT1080 IDH1KD tx | DT40 TDP1 CPT | IL-1B inflam inh | HT1080NT lethal
COc1cc2nc(NC3CCN(C)CC3)nc(NC3CCN(C)CC3)c2cc1OC | x | u | n | u | x | n
Cc1cc(C)cc(NC(=O)c2nn(C)c(=O)c3ccccc23)c1 | n | x | x | x | x | x
Cc1ccc(/C=C(\C#N)C(=O)NC(C)c2ccccc2)o1 (stereo unspecified) | n | n | n | n | u | n
COCCCn1c(C)cc(C(=O)NCCc2noc(-c3ccccc3)n2)c1C | n | x | x | x | x | x
COc1cccc(N2CCN(C(=O)c3oc4ccccc4c3NC(=O)CCc3cc(OC)no3)CC2)c1 | n | u | n | n | n | n
Cc1cccc(-c2cnc(C)nc2C2CCCN(C(=O)c3cccc(Cn4cccn4)c3)C2)c1 (stereo unspecified) | n | u | x | 3.3µM | x | x
Cc1ccc(C)c(C(C)NC(=O)c2ccco2)c1 (stereo unspecified) | n | x | x | x | x | x
COc1cccc(-c2cc3nc(C)cc(N4CCN(C(=O)c5ccoc5)CC4)n3n2)c1 | n | 21µM | n | u | n | n
O=C1c2ccccc2C(c2nnnn2-c2ccc3c(c2)OCCO3)N1CCc1ccccc1F (stereo unspecified) | n | u | n | 14.6µM | n | n
CCOc1ccc(CNC(=O)c2ccc(Sc3ccc(Cl)cc3)c(NC(C)=O)c2)cc1 | u | 18µM | u | 23µM | u | n
CN1CCCCCCN(C(=O)C2CCCCC2)[C@H]2CCC[C@H]2C1=O | n | x | x | x | x | x
CCCC1=NN(C(=O)C(=O)Nc2ccc(Br)cc2)C(O)(C(F)(F)F)C1 (stereo unspecified) | u | 4.61µM | 16.4µM | 4.11µM | n | 13µM
O=C1CC(c2ccccc2)Cc2[nH]c(=O)c(-c3nc(-c4cccc(Cl)c4)cs3)cc21 (stereo unspecified) | n | 5.2µM | x | 5.2µM | x | x
Cc1c(C(=O)NCC2CCCN(C)C2)cnn1-c1ncc2c(n1)-c1ccccc1CCC2 (stereo unspecified) | n | n | x | n[9.04 µM] | x | x
COc1ccccc1CNC(=O)Nc1nc(C(N)C(C)C)cs1 (stereo unspecified) | n | u | u | u | -50.9 | u
CC(C)C(=O)N1CCN(c2nc3c(s2)CC(C(=O)NCc2ccco2)CC3)CC1 (stereo unspecified) | n | x | x | x | x | x
CCOC(=O)c1sc(NC(=O)/C=C/c2cnn(CC)c2C)c(C(=O)OCC)c1C | u | 21µM | n | u | u | n
CN1[C@@H](CCC(=O)Nc2ccccc2)CNC(=O)[C@@H]2[C@H]1CCN2CC(C)(C)C | n | x | x | x | x | x
O=C(c1cnc2c(c1)N([S+](=O)([O-])c1cccnc1)CCC2)N1CCC(c2ccccc2)CC1 | n | x | x | x | x | x
Clc1snnc1CN1CCN(Cc2ccccc2)CC1 | n | x | x | x | x | x
CCc1ccc(OCC(=O)NC(NC(=S)Nc2ccccc2)C(Cl)(Cl)Cl)cc1 (stereo unspecified) | n | u | 16µM | u | u | 16µM
Cc1csc(CNc2ncnc3ccc(-c4ccoc4)cc23)c1 | n | x | x | x | x | x
COc1ccc(NC(=O)c2ccc3c(c2)N(C)CCS3)cc1 | n | u | n | u | n | n
COc1ccc(C(=O)NCCn2cc(SCC(=O)NCc3ccco3)c3ccccc32)cc1 | n | 5.8µM | u | 7.3µM | n | n
CC(=O)Nc1ccc(C(=O)/C=C/c2ccco2)cc1 | u | u | n | 20.6µM | n | n
